Where “and” joins values, the source holds several entries; their conditions need not be identical. Identical values can stand only once. Results filed as inconclusive are left out. Entries that show only a call come without a potency. Calls of active or inactive are those of the source. Unless noted, calls come from the whole dose curve; as a rule, active = well fitted curve in the direction sought with a large enough effect in the repeat runs; inconclusive = weak or mixed curves; inactive = no such curve, though single readings can be large; an effect the other way counts as inactive or inconclusive.
What was measured:
[1] = qHTS assay to identify small molecule antagonists of the glucocorticoid receptor (GR) signaling pathway - cell viability counter screen (AID 720693); note: nearly all actives have a fitted effect of over 55% in size; note: potency is the fitted concentration of half-maximal effect
[2] = qHTS assay for identifying genotoxic compounds that show differential cytotoxicity against isogenic chicken DT40 cell lines with known DNA damage response pathways - wild type cell line (AID 743012); note: nearly all actives have a fitted effect of over 60% in size; note: potency is the fitted concentration of half-maximal effect
Outline: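 Viability of DNA repair-proficient chicken DT40 cells was assessed by CellTiter-Glo luminescence following 40 h compound exposure at 37 C/5% CO2.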

[3] = qHTS assay for identifying genotoxic compounds that show differential cytotoxicity against isogenic chicken DT40 cell lines with known DNA damage response pathways - Rev3 mutant cell line (AID 743014); note: nearly all actives have a fitted effect of over 55% in size; note: potency is the fitted concentration of half-maximal effect
[4] = qHTS assay for identifying genotoxic compounds that show differential cytotoxicity against isogenic chicken DT40 cell lines with known DNA damage response pathways - Rad54/Ku70 mutant cell line (AID 743015); note: nearly all actives have a fitted effect of over 60% in size; note: potency is the fitted concentration of half-maximal effect
[5] = qHTS assay to identify small molecule antagonists of the androgen receptor (AR) signaling pathway - cell viability counter screen (AID 743033; note: nearly all actives have a fitted effect of over 45% in size; note: potency is the fitted concentration of half-maximal effect)
[6] = molecular target: Androgen receptor (Homo sapiens) (UniProt P10275); assay: qHTS assay to identify small molecule agonists of the androgen receptor (AR) signaling pathway (AID 743036; active = well fitted activation curve with a large enough effect in the signal ratio in the repeat runs, with a control signal flat, not every such curve was filed as active; the % refers to the signal ratio)
Outline: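 AR-UAS-bla HEK293 cells, plated 4 h before dosing, were treated with compound for 16 h at 37C. beta-Lactamase reporter read after 2 h with LiveBLAzer B/G FRET substrate at room temperature.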

[7] = molecular target: Androgen receptor (Homo sapiens) (UniProt P10275); assay: qHTS assay to identify small molecule agonists of the androgen receptor (AR) signaling pathway using the MDA cell line (AID 743040; note: nearly all actives have a fitted effect of over 20% in size)
Outline: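 Stable MMTV-luciferase reporter in MDA-kb2 cells; note the promoter carries GR as well as AR response elements. 16 h compound treatment, 37C, 0% CO2; ONE-Glo luminescence endpoint.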

[8] = qHTS assay to identify small molecule antagonists of the androgen receptor (AR) signaling pathway using the MDA cell line - cell viability counter screen (AID 743041; note: nearly all actives have a fitted effect of over 45% in size; note: potency is the fitted concentration of half-maximal effect)
Outline: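 Using the breast carcinoma line MDA-kb2 AR-luc, test chemicals were co-incubated with R1881 for 16 h; CellTiter-Fluor reagent, added at 15.5 h, provided a fluorescence measure of live cells.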

[9] = molecular target: Androgen receptor (Homo sapiens) (UniProt P10275); assay: qHTS assay to identify small molecule antagonists of the androgen receptor (AR) signaling pathway using the MDA cell line (AID 743042; note: nearly all actives have a fitted effect of over 55% in size; note: potency is the fitted concentration of half-maximal effect)
Outline: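 Antagonist mode: compounds plus R1881 agonist added to MDA-kb2 AR-luc cells, incubated 16 h at 37C. Luciferase reporter luminescence quantified, with multiplexed CellTiter-Fluor readout for cell viability.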

[10] = molecular target: Androgen receptor (Homo sapiens) (UniProt P10275); assay: qHTS assay to identify small molecule antagonists of the androgen receptor (AR) signaling pathway (AID 743035; active = well fitted inhibition curve with a large enough effect in the signal ratio in the repeat runs, not every such curve was filed as active; the % refers to the signal ratio)
Outline: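 Reporter HEK293 cells were exposed to compounds and R1881 overnight (16 h, 37C); beta-lactamase activity was then quantified by FRET fluorescence.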

Androgen receptor (Homo sapiens), sequence (P10275 whole entry, looked up): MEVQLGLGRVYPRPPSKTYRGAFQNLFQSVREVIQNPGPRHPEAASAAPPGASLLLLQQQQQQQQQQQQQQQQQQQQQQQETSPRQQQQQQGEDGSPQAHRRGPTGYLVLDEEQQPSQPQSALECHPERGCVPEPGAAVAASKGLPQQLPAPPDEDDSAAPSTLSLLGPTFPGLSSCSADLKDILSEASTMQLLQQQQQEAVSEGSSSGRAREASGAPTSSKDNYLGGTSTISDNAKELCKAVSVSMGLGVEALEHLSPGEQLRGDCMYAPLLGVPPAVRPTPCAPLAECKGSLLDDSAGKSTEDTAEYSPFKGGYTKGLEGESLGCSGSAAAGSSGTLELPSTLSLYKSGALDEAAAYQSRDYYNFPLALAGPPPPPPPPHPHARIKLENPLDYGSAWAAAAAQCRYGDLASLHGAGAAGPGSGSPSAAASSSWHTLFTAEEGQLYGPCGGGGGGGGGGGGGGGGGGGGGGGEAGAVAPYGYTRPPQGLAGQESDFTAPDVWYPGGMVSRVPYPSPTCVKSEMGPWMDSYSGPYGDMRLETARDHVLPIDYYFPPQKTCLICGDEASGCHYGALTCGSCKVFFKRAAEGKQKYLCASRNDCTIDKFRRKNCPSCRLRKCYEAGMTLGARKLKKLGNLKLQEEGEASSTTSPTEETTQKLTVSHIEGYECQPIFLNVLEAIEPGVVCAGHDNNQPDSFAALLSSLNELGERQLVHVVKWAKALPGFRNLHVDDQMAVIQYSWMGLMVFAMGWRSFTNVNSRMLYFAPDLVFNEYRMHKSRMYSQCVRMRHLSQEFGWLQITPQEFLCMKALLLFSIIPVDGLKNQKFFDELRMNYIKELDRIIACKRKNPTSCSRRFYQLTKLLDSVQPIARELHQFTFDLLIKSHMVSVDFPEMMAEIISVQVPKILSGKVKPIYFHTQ

Row | Compound | Potency [1] | Potency [2] | Potency [3] | Potency [4] | Potency [5] | outcome [6] | Potency [7] | Potency [8] | Potency [9] | Potency [10]
1 | O=[N+]([O-])C(Br)(CO)CO | inactive | 8.41 µM (active) and 6.11 µM (active) | 18.8 µM (active) and 7.7 µM (active) | 26.6 µM (active) and 12.2 µM (active) | inactive | inactive | inactive | inactive | inactive | –
2 | COC(=O)C(C)N(C(=O)Cc1ccccc1)c1c(C)cccc1C (stereo not drawn) | inactive | 8.63 µM (active) | 9.69 µM (active) | 15.4 µM (active) | inactive | – | inactive | inactive | – | –
3 | Cc1ccc2ccccc2c1 | inactive | inactive | inactive | inactive | inactive | inactive | inactive | inactive | inactive | inactive
4 | C/C(=C\c1ccccc1)[N+](=O)[O-] | 17.4 µM (active) | 5.45 µM (active) | 4.33 µM (active) | 4.33 µM (active) | 24.5 µM (active) | – | inactive | – | 27.3 µM (active) | –
5 | O=Cc1ccc(Cl)cc1Cl | inactive | inactive | inactive | inactive | inactive | – | – | inactive | – | –
6 | CCCCN(N=O)C(=N)N[N+](=O)[O-] | inactive | 17.6 µM (active) | 1.57 µM (active) | 2.79 µM (active) | inactive | inactive | inactive | inactive | – | inactive
7 | S=C=NCc1ccccc1 | inactive | inactive | inactive | inactive | inactive | inactive | inactive | inactive | inactive | –
8 | COP(=S)(OC)Oc1cc(Cl)c(I)cc1Cl | inactive | inactive | inactive | inactive | inactive | – | inactive | inactive | inactive | –
9 | O=C(C(Cl)(Cl)Cl)C(Cl)(Cl)Cl | inactive | inactive | inactive | inactive | inactive | inactive | inactive | inactive | inactive | inactive
10 | CCOc1ccc(C(C)(C)COCc2cccc(Oc3ccccc3)c2)cc1 | inactive | inactive | inactive | inactive | inactive | – | – | inactive | – | –
11 | CCOC(=O)[C@]1(c2ccccc2)Oc2ccccc2[C@@H]1N | inactive | 48.6 µM (active) | 4.86 µM (active) | 24.3 µM (active) | – | – | – | – | – | –
12 | O=C(Nc1ccccc1)Nc1cnns1 | inactive | 54.4 µM (active) | 54.4 µM (active) | 30.6 µM (active) | – | – | – | – | – | –
13 | CCC(C)(NC(=O)c1cc(Cl)c(C)c(Cl)c1)C(=O)CCl (stereo not drawn) | 43.9 µM (active) | 6.9 µM (active) | 12.3 µM (active) | 9.75 µM (active) | 24.7 µM (active) | – | – | – | – | –
14 | CC(=O)NC1CCSC1=O (stereo not drawn) | inactive | inactive | inactive | inactive | inactive | inactive | inactive | inactive | inactive | inactive
15 | C=CC(=O)OCC(C)C | inactive | inactive | inactive | inactive | inactive | – | – | inactive | – | –
16 | O=S(=O)(O)C(F)(F)C(F)(F)C(F)(F)C(F)(F)F | inactive | – | – | – | – | – | – | – | – | –
17 | [CH3][Sn]([CH3])([Cl])[Cl] | inactive | 54.5 µM (active) | 62.1 µM (active) and 27.3 µM (active) | 48.6 µM (active) | inactive | – | – | inactive | – | –
18 | Cc1ccccc1C(=O)Nc1cccc(OC(C)C)c1 | inactive | 48.6 µM (active) | 30.6 µM (active) | 48.6 µM (active) | inactive | – | inactive | inactive | inactive | –
19 | Clc1cccc2ccccc12 | inactive | inactive | inactive | inactive | inactive | – | – | inactive | – | –
20 | O=C(O)CC(Cl)C(=O)O (stereo not drawn) | inactive | inactive | inactive | inactive | inactive | – | – | inactive | – | –
21 | O=[N+]([O-])c1cc(C(F)(F)F)cc([N+](=O)[O-])c1Cl | inactive | inactive | inactive | inactive | inactive | – | – | 43.5 µM (active) | – | –
22 | CC1CC(CC2CCC(N)C(C)C2)CCC1N (stereo not drawn) | inactive | 7.82 µM (active) | 2.47 µM (active) | 9.85 µM (active) | inactive | inactive | inactive | 31.1 µM (active) | inactive | –
23 | C=CCOC(C)=O | inactive | inactive | inactive | inactive | inactive | inactive | inactive | inactive | inactive | inactive
24 | CCCN(CCCl)c1c([N+](=O)[O-])cc(C(F)(F)F)cc1[N+](=O)[O-] | inactive | inactive | inactive | inactive | inactive | – | – | inactive | – | –
